# Structures can show the parent of a compound that is named as a salt.
# System: Saccharomyces cerevisiae
# Experiment: fraction of cells in G1 phase (DNA content, flow cytometry); higher = more cells with unreplicated DNA (G1 delay)
# Details: temperature: 30 C; YPD; JTY2953 pdr5 snq2 (sensitized); drug added to: cultures diluted from stationary phase; 6-7 h
# Method in brief: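 Overnight cultures of sensitized JTY2953 were diluted 1∶200 into drug at a final 20 µg/ml and fixed after 6–7 h, and further runs treated dividing JTY2953 or BY4741, fixing them 6 h and 4.33 h later respectively. All growth used YPD at 30°C with S. cerevisiae and library drugs. After ethanol fixation and SYTOX Green staining, flow cytometry recorded 10,000 events. The G1 fraction equals the Dean-Jett-Fox G1 peak area over the G1 plus G2/M areas.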
row,SMILES,fraction of cells in G1 phase
1,O=C(O)c1cc(-c2ccc(F)cc2F)ccc1O [Diflunisal] (79.9349 µM),0.512
2,CC(C)OC(=O)C(C)(C)Oc1ccc(C(=O)c2ccc(Cl)cc2)cc1 [Fenofibrate] (55.4261 µM),0.497
3,COC(=O)C1=C(C)NC(C)=C(C(=O)OCCN2CCN(C(c3ccccc3)c3ccccc3)CC2)C1c1cccc([N+](=O)[O-])c1 (stereo not drawn) [Manidipine] (32.7484 µM),0.554
4,CC1COc2c(N3CCN(C)CC3)c(F)cc3c(=O)c(C(=O)O)cn1c23 (stereo not drawn) [Ofloxacin] (55.344 µM),0.505
5,N#Cc1ccc(C(c2ccc(C#N)cc2)n2cncn2)cc1 [Letrozole] (70.099 µM),0.519
6,CC(N/C(=N\C#N)Nc1ccncc1)C(C)(C)C (stereo not drawn) [Pinacidil] (81.5229 µM),0.51
7,CN(C)CCOC(c1ccccc1)c1ccccc1 [Diphenhydramine HCl] (78.3199 µM),0.446
8,COC(=O)N/N=C/c1c[n+]([O-])c2ccccc2[n+]1[O-] [Carbadox] (76.2699 µM),0.414
9,CCS(=O)(=O)CCn1c([N+](=O)[O-])cnc1C [Tinidazole] (80.8818 µM),0.443
10,O=C(O)c1cc(/N=N/c2ccc(S(=O)(=O)Nc3ccccn3)cc2)ccc1O [Sulfasalazine] (50.2008 µM),0.517
11,COc1ccc(C(=O)NCc2ccc(OCCN(C)C)cc2)cc1OC [Itopride HCl] (55.7972 µM),0.501
12,CCCC(CCC)C(=O)O [Valproic acid] (138.681 µM),0.541
13,O=C(O)c1cccnc1Nc1cccc(C(F)(F)F)c1 [Niflumic acid] (70.8657 µM),0.505
14,CC(C)CN(C[C@@H](O)[C@H](Cc1ccccc1)NC(=O)O[C@H]1CCOC1)S(=O)(=O)c1ccc(N)cc1 [Amprenavir] (39.554 µM),0.472
15,CN(C)/N=N/c1[nH]cnc1C(N)=O [Dacarbazine] (109.778 µM),0.47
16,O=C(c1ccc(OCCN2CCCCC2)cc1)c1c(-c2ccc(O)cc2)sc2cc(O)ccc12 [Raloxifene HCl] (42.2301 µM),0.508
17,Cc1nc2c([nH]1)c(=O)n(C)c(=O)n2Cc1ccco1 [Furafylline] (76.8479 µM),0.463
18,CC(C)C(=O)Nc1ccc([N+](=O)[O-])c(C(F)(F)F)c1 [Flutamide] (72.4068 µM),0.526
19,"Nc1ccn([C@H]2CC[C@@H](CO)O2)c(=O)n1 [2',3' - dideoxycytidine] (94.687 µM)",0.474

row,SMILES,fraction of cells in G1 phase
1,CC[C@H]1OC(=O)[C@H](C)[C@@H](O[C@H]2C[C@@](C)(OC)[C@@H](O)[C@H](C)O2)[C@H](C)[C@@H](O[C@@H]2O[C@H](C)C[C@H](N(C)C)[C@H]2O)[C@](C)(OC)C[C@@H](C)C(=O)[C@H](C)[C@@H](O)[C@]1(C)O [Clarithromycin] (26.7389 µM),0.489
2,C[C@@H]1C[C@H]2[C@@H]3CCC4=CC(=O)C=C[C@]4(C)[C@@]3(F)[C@@H](O)C[C@]2(C)[C@@]1(O)C(=O)CO [Dexamethasone] (50.9591 µM),0.504
3,O=C1NC(=O)C(c2ccccc2)(c2ccccc2)N1 [Phenytoin] (79.2785 µM),0.535
4,Nc1ccc(C(=O)O)c(O)c1 [4-aminosalicylic acid] (130.601 µM),0.481
5,COC(=O)C1=C(C)NC(C)=C(C(=O)OC)C1c1ccccc1[N+](=O)[O-] [Nifedipine] (57.7463 µM),0.551
6,CCN(CC)CCCC(C)Nc1ccnc2cc(Cl)ccc12 (stereo not drawn) [Chloroquine phosphate] (62.5232 µM),0.469
7,COc1ccc([C@@H]2Sc3ccccc3N(CCN(C)C)C(=O)[C@@H]2OC(C)=O)cc1 [Diltiazem] (44.3459 µM),0.544
8,CC(C)NCC(O)COc1cccc2[nH]ccc12 (stereo not drawn) [Pindolol] (80.5387 µM),0.515
9,COc1ccc2c(c1)c(CC(=O)OCC(=O)O)c(C)n2C(=O)c1ccc(Cl)cc1 [Acemetacin] (48.0961 µM),0.489
10,COc1ccc(C2CNC(=O)C2)cc1OC1CCCC1 (stereo not drawn) [Rolipram] (72.6347 µM),0.497
11,COc1cc(C)c(/C=C/C(C)=C/C=C/C(C)=C/C(=O)O)c(C)c1C [Acitretin] (61.2745 µM),0.563
12,COc1cc(C(=O)NS(=O)(=O)c2ccccc2C)ccc1Cc1cn(C)c2ccc(NC(=O)OC3CCCC3)cc12 [Zafirlukast] (34.741 µM),0.509
13,CCOC(=O)/C=C(C)/C=C/C=C(C)/C=C/c1c(C)cc(OC)c(C)c1C [Etretinate] (56.4185 µM),0.557
14,O=C(NCCNCC(O)COc1ccc(O)cc1)N1CCOCC1 (stereo not drawn) [Xamoterol hemifumarate] (58.9284 µM),0.518
15,N=C(N)NC(=N)N1CCOCC1 [Moroxydine HCl] (96.3092 µM),0.496
16,Cc1ccc(N(CC2=NCCN2)c2cccc(O)c2)cc1 [PhentolamineHCl] (62.9327 µM),0.505
17,CCCSc1ccc2[nH]c(NC(=O)OC)nc2c1 [Albendazole] (75.3761 µM),0.475
18,CCCCNc1cc(C(=O)O)cc(S(N)(=O)=O)c1Oc1ccccc1 [Bumetanide] (54.8812 µM),0.566
19,C[C@H]1[C@H](NC(=O)/C(=N\OC(C)(C)C(=O)O)c2csc(N)n2)C(=O)N1S(=O)(=O)O [Aztreonam] (45.9309 µM),0.489

# Reference: the supplement of paper PMC3342239
